Data from PubChem BioAssay (EPA / NIEHS).
Inconclusive results are not listed. The source made the active and inactive calls. The calls were made as follows, unless noted: active = hit-call score of the fitted dose curve at least 0.9, where 1 is the maximum; inactive = score below 0.9.

Experiments:
[1] = target: Myc proto-oncogene protein (Homo sapiens) (UniProt P01106); assay: ATG_Myc_CIS: Attagene CIS-FACTORIAL HepG2 Assay for human Myelocytomatosis (Myc) Proto-Oncogene Transcription Factor (AID 2282990); conditions: HepG2, Attagene cis-reporter transcription factor activity; actives raise or lower the signal
Chain of Myc proto-oncogene protein (Homo sapiens) (P01106 whole entry, looked up, the tested form may be a part): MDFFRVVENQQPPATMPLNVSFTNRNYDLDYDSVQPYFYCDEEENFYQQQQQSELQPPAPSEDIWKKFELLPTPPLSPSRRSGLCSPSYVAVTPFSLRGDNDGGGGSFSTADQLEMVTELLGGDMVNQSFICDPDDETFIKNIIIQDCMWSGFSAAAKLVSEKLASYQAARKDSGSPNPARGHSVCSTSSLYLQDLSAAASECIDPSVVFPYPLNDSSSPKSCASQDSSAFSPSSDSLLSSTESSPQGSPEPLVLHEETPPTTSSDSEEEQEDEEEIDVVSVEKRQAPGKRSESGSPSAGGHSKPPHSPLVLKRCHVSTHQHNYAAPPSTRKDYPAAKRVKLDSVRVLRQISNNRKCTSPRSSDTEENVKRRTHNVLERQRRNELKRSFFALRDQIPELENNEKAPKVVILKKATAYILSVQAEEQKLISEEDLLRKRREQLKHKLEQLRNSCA
In short: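 After 24 h chemical treatment of HepG2 cells carrying multiplexed cis-regulated reporter constructs, reporter transcripts quantified by RT-PCR and capillary electrophoresis of fluorescent fragments. Gain or loss fitted against DMSO baseline.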

[2] = ATG_NF_kB_CIS: Attagene CIS-FACTORIAL HepG2 Assay for human Nuclear Factor Kappa B (NF-kB) (AID 2282991); conditions: HepG2 Attagene cis-factorial NF-kB reporter mRNA; actives raise or lower the signal
In short: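 Fluorescence of labelled RT-PCR products separated by capillary electrophoresis gives reporter mRNA levels from transfected HepG2 cells exposed 24 h; values are fitted in both directions relative to DMSO.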

[3] = ATG_NRF2_ARE_CIS: Attagene CIS-FACTORIAL HepG2 Assay for human Nuclear Factor Erythroid 2 Related Factor 2 (NFR2) response to Antioxidant Response Elements (ARE) (AID 2282992); conditions: HepG2 Attagene ARE/NRF2 reporter, transcription factor activity; actives raise or lower the signal
In short: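 HepG2 cells transiently transfected with multiplexed cis-regulated reporter transcription units measure endogenous transcription factor activity. Reporter mRNA at 24 h is quantified by RT-PCR, fluorescent labelling and capillary electrophoresis, with bidirectional fitting relative to DMSO.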

[4] = ATG_Oct_MLP_CIS: Attagene CIS-FACTORIAL HepG2 Assay for human Octamer-Binding Transcription Factor (Oct) (AID 2282993); conditions: HepG2 Attagene cis-factorial Oct reporter, mRNA; actives raise or lower the signal
In short: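 Readout is reporter transcript level from RT-PCR with fluorescent primer extension and capillary electrophoresis, fitted in both directions against DMSO. Transfected HepG2 reporter units report endogenous factor activity after 24 h dosing.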

[5] = target: Cellular tumor antigen p53 (Homo sapiens) (UniProt P04637); assay: ATG_p53_CIS: Attagene CIS-FACTORIAL HepG2 Assay for human p53 Transcription Factor (AID 2282994); conditions: HepG2 p53 cis-element reporter, Attagene mRNA; actives raise or lower the signal
Chain of Cellular tumor antigen p53 (Homo sapiens) (P04637 whole entry, looked up): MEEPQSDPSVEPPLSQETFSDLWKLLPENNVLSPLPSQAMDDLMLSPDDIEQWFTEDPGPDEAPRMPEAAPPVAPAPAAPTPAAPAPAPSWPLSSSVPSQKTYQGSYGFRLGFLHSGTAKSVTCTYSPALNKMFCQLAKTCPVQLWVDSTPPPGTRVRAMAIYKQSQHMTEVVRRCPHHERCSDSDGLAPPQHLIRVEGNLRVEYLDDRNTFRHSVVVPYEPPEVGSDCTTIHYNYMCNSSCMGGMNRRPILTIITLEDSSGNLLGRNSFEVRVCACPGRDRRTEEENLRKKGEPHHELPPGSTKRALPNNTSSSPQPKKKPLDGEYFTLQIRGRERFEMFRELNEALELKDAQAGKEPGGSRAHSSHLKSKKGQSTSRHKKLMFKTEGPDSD
In short: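 HepG2 cells transiently transfected with multiplexed cis-regulated reporter transcription units read endogenous TF activity. After 24 h compound exposure, reporter mRNA was quantified by RT-PCR, fluorescent labelling, HpaI digestion and capillary electrophoresis; bidirectional fits versus DMSO baseline.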

[6] = target: human Peroxisome Proliferator-activated Receptor alpha (PPARa), PPARA (gene 5465) (UniProt Q07869); assay: ATG_PPARa_TRANS: Attagene TRANS-FACTORIAL HepG2 Assay for human Peroxisome Proliferator-activated Receptor alpha (PPARa) (AID 2283001; active = hit-call score of the fitted dose curve at least 0.9, where 1 is the maximum;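 as to AC50: potency for gain of reporter signal over DMSO so agonist or activator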)
Chain of human Peroxisome Proliferator-activated Receptor alpha (PPARa), PPARA (gene 5465) (Q07869 whole entry, looked up, the tested form may be a part): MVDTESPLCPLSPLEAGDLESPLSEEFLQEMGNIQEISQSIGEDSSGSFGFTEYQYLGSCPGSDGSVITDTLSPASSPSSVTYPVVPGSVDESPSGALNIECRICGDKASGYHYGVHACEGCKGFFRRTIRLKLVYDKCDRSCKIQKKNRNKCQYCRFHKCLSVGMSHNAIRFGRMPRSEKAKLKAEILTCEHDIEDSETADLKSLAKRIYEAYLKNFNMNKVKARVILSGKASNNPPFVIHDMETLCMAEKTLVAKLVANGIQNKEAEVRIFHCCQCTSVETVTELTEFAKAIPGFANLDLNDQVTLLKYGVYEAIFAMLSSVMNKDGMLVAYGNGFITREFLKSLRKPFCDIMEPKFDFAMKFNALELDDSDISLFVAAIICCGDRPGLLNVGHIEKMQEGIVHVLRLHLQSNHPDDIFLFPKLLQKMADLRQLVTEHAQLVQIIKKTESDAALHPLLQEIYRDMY
In short: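 Reporter transcripts from GAL4-UAS units in transfected HepG2 were quantified 24 h after dosing. Detection used reverse transcription, PCR, fluorescent primer extension and capillary electrophoresis, with DMSO as baseline.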

[7] = target: human Peroxisome Proliferator-activated Receptor delta (PPARd), PPARD (gene 5467) (UniProt Q03181); assay: ATG_PPARd_TRANS: Attagene TRANS-FACTORIAL HepG2 Assay for human Peroxisome Proliferator-activated Receptor delta (PPARd) (AID 2283002; active = hit-call score of the fitted dose curve at least 0.9, where 1 is the maximum)
Chain of human Peroxisome Proliferator-activated Receptor delta (PPARd), PPARD (gene 5467) (Q03181 whole entry, looked up, the tested form may be a part): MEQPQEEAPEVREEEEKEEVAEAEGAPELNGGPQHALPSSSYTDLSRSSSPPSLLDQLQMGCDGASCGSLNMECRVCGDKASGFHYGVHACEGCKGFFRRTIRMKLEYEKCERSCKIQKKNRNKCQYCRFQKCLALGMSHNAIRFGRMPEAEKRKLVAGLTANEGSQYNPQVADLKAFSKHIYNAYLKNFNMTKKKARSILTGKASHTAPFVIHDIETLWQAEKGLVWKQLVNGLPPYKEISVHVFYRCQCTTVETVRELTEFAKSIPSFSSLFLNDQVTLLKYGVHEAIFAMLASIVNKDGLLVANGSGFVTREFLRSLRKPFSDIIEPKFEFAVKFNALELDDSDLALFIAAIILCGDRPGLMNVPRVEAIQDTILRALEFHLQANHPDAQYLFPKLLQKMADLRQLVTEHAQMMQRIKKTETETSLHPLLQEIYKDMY
In short: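 Read-out is induced reporter mRNA, quantified by RT-PCR with fluorescent labelling and capillary electrophoresis after 24 h dosing. Cells are HepG2 transiently carrying multiple GAL4-UAS reporter units driven by exogenous NR-GAL4 chimeras; DMSO serves as baseline.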

[8] = target: Peroxisome proliferator-activated receptor gamma (Homo sapiens) (UniProt P37231); assay: ATG_PPARg_TRANS: Attagene TRANS-FACTORIAL HepG2 Assay for human Peroxisome Proliferator-activated Receptor-gamma (PPARg) (AID 2283007; active = hit-call score of the fitted dose curve at least 0.9, where 1 is the maximum)
Chain of Peroxisome proliferator-activated receptor gamma (Homo sapiens) (P37231 whole entry, looked up): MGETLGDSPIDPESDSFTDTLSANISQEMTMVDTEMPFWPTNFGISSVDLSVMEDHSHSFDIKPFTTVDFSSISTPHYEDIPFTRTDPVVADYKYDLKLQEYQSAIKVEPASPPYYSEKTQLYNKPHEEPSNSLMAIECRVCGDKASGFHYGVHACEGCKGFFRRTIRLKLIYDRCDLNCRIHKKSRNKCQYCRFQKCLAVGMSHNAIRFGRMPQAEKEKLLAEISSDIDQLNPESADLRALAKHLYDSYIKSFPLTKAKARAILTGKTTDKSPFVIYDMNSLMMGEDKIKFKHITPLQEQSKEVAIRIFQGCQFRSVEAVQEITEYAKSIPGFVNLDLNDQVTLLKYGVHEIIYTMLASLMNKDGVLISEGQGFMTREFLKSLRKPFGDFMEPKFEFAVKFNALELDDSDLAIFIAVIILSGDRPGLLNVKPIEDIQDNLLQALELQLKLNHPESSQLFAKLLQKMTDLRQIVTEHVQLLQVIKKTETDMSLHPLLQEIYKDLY
In short: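 Twenty-four hours after chemical dosing of transiently transfected HepG2 cells, isolated RNA was converted to cDNA, reporter sequences amplified and 6-FAM-labelled, then HpaI-digested and analysed by capillary electrophoresis. Signal increase against DMSO was fitted.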

[9] = target: Nuclear receptor subfamily 1 group I member 2 (Homo sapiens) (UniProt O75469); assay: ATG_PXR_TRANS: Attagene TRANS-FACTORIAL HepG2 Assay for human Pregnane X Receptor (PXR) (AID 2283008; active = hit-call score of the fitted dose curve at least 0.9, where 1 is the maximum)
Chain of Nuclear receptor subfamily 1 group I member 2 (Homo sapiens) (O75469 whole entry, looked up, the tested form may be a part): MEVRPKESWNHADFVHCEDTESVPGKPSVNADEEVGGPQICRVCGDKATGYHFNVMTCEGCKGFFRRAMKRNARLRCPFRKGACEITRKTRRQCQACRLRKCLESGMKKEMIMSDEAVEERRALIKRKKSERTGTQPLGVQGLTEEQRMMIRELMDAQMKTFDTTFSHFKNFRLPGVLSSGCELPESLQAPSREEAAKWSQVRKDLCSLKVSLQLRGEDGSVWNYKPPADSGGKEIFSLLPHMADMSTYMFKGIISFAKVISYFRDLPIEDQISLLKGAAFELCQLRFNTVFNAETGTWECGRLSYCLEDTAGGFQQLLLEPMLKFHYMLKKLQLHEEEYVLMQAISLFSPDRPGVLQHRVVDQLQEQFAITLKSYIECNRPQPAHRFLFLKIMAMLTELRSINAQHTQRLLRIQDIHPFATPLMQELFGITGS
In short: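 HepG2 cells transiently transfected with multiple reporter units, here a PXR-GAL4 chimera driving a GAL4-UAS reporter; 24 h compound exposure. Reporter mRNA measured by RT-PCR, FAM labelling and capillary electrophoresis; gain of signal fitted against DMSO baseline.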

[10] = target: human RAR-related Orphan Receptor gamma (RORg), RORC (gene 6097) (UniProt P51449); assay: ATG_RORg_TRANS: Attagene TRANS-FACTORIAL HepG2 Assay for human RAR-related Orphan Receptor gamma (RORg) (AID 2283011; active = hit-call score of the fitted dose curve at least 0.9, where 1 is the maximum)
Chain of human RAR-related Orphan Receptor gamma (RORg), RORC (gene 6097) (P51449 whole entry, looked up, the tested form may be a part): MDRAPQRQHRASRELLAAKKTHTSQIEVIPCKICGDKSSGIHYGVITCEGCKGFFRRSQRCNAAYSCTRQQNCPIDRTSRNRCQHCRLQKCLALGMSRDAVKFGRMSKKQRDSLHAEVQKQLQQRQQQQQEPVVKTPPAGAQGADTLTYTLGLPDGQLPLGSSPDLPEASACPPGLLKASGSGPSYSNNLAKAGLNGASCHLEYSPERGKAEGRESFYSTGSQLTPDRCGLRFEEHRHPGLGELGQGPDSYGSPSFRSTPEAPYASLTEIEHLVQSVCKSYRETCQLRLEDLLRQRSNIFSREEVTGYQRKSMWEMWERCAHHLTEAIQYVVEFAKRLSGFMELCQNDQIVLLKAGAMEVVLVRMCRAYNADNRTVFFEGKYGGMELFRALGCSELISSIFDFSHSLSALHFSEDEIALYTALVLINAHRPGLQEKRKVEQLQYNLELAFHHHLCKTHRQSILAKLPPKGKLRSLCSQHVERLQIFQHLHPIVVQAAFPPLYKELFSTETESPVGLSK
In short: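 Activity is scored as increase in GAL4-UAS reporter mRNA over DMSO, detected by fluorescent RT-PCR and capillary electrophoresis in HepG2 cells transiently expressing a RORg-Gal4 chimera, 24 h after dosing.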

[11] = target: Retinoic acid receptor alpha (Homo sapiens) (UniProt P10276); assay: ATG_RARa_TRANS: Attagene TRANS-FACTORIAL HepG2 Assay for human Retinoic Acid Receptor alpha (RARa) (AID 2283005; active = hit-call score of the fitted dose curve at least 0.9, where 1 is the maximum;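 as to AC50: potency for increased reporter signal meaning RARa activation over DMSO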)
Chain of Retinoic acid receptor alpha (Homo sapiens) (P10276 whole entry, looked up, the tested form may be a part): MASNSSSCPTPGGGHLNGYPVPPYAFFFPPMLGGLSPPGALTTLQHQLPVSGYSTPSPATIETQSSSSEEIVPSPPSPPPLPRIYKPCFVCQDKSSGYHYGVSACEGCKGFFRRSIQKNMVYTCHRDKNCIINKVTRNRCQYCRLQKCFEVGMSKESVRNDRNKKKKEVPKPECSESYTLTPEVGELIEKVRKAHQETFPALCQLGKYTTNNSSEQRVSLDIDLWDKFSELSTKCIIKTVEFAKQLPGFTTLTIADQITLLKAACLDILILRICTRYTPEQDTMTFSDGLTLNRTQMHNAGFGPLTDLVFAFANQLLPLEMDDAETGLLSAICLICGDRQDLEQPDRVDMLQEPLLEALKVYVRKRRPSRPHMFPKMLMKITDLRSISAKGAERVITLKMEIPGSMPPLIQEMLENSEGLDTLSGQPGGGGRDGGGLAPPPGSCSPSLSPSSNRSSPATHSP
In short: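 Reporter transcripts, measured by RT-PCR with fluorescent labeling and capillary electrophoresis after 24 h dosing, reflect activity of an exogenous human RARa–GAL4 fusion in transiently transfected HepG2. Fitted for increase relative to DMSO.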

[12] = target: human Retinoic Acid Receptor gamma (RARg), RARG (gene 5916) (UniProt P13631); assay: ATG_RARg_TRANS: Attagene TRANS-FACTORIAL HepG2 Assay for human Retinoic Acid Receptor gamma (RARg) (AID 2283009; active = hit-call score of the fitted dose curve at least 0.9, where 1 is the maximum;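 as to AC50: AC50 is for reporter induction above DMSO meaning RARg activation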)
Chain of human Retinoic Acid Receptor gamma (RARg), RARG (gene 5916) (P13631 whole entry, looked up, the tested form may be a part): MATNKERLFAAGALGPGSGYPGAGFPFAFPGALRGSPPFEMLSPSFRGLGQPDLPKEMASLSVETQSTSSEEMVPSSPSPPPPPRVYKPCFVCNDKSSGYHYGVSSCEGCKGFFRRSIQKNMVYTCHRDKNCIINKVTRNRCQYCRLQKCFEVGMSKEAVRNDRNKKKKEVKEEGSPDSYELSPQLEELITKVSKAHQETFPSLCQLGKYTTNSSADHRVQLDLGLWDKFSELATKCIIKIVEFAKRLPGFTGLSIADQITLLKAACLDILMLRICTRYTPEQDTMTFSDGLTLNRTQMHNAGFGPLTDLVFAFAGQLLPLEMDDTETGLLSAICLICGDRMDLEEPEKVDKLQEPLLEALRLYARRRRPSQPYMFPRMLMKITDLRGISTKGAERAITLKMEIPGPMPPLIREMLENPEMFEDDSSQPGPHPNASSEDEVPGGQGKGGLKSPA
In short: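 HepG2, RARg-GAL4 TRANS system, 24 h exposure; reporter mRNA by RT-PCR + CE fluorescence; increase over DMSO.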

[13] = target: human RAR-related Orphan Receptor beta (RORb), RORB (gene 6096) (UniProt Q92753); assay: ATG_RORb_TRANS: Attagene TRANS-FACTORIAL HepG2 Assay for human RAR-related Orphan Receptor beta (RORb) (AID 2283010; active = hit-call score of the fitted dose curve at least 0.9, where 1 is the maximum)
In short: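 In this TRANS-format test, human HepG2 cells express chimeric NR-Gal4 fusion proteins driving GAL4-UAS reporters. After 24 h dosing, reporter transcripts are measured by fluorescent RT-PCR/capillary electrophoresis, with DMSO as negative control.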

[14] = BSK_3C_TissueFactor: BioMAP Diversity Plus: 3C Assay for Tissue Factor Biomarker Activity (AID 2282997); conditions: BioMAP 3C HUVEC, tissue factor biomarker readout; actives raise or lower the signal
In short: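 Values derive from bidirectional curve fitting against DMSO of Tissue Factor ELISA signals, taken 24 h after dosing primary human umbilical vein endothelial cells.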

[15] = BSK_3C_uPAR: BioMAP Diversity Plus: 3C Assay for Urokinase-type plasminogen activator receptor (uPAR) Biomarker Activity (AID 2282998); conditions: BioMAP 3C HUVEC, uPAR biomarker ELISA; actives raise or lower the signal
In short: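 Cell-surface uPAR on HUVEC (3C system) read by ELISA at 24 h post-treatment, with DMSO as baseline and fitting in both directions. Parallel cultures stained with SRB to flag overt cytotoxicity.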

[16] = BSK_3C_VCAM1: BioMAP Diversity Plus: 3C Assay for Vascular cell adhesion molecule 1 (VCAM1) Biomarker Activity (AID 2282999); conditions: BioMAP 3C HUVEC, VCAM1 ELISA, cytokine-stimulated; actives raise or lower the signal
In short: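 Endothelial cells from human umbilical vein are treated with test chemical. At 24 h, VCAM-1 is measured by ELISA, and responses in either direction are fitted relative to DMSO.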

[17] = BSK_4H_Eotaxin3: BioMAP Diversity Plus: 4H Assay for Eotaxin 3 Biomarker Activity (AID 2283000); conditions: primary human endothelial cells (HUVEC); actives raise or lower the signal;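 also: CCL26 protein level quantified by ELISA in parallel with SRB cytotoxicity check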
In short: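 Endothelial primary cells (human umbilical vein) exposed to compound for 24 h. ELISA detection of Eotaxin-3.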

[18] = read-out: Intercellular Adhesion Molecule 1 (ICAM1), ICAM1 (gene 3383); assay: BSK_3C_ICAM1: BioMAP Diversity Plus: 3C Assay for Intercellular Adhesion Molecule 1 (ICAM1) Biomarker Activity (AID 2283003); conditions: primary human endothelial cells (HUVEC); actives raise or lower the signal
In short: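 Human vascular endothelial primary cells, 3C conditions, 24 h treatment. ICAM-1 by ELISA.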

[19] = BSK_3C_Proliferation: Cell Proliferation Assessment in the BioMAP Diversity Plus: 3C Assay (AID 2283006); conditions: primary human endothelial cells (HUVEC)
In short: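 Proliferation of human vascular endothelial primary cells after 48 h dosing, quantified as SRB-stained protein at 560 nm relative to DMSO.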

[20] = target: human Retinoic Acid Receptor beta (RARb), RARB (gene 5915) (UniProt P10826); assay: ATG_RARb_TRANS: Attagene TRANS-FACTORIAL HepG2 Assay for human Retinoic Acid Receptor beta (AID 2283004; active = hit-call score of the fitted dose curve at least 0.9, where 1 is the maximum)
Chain of human Retinoic Acid Receptor beta (RARb), RARB (gene 5915) (P10826 whole entry, looked up, the tested form may be a part): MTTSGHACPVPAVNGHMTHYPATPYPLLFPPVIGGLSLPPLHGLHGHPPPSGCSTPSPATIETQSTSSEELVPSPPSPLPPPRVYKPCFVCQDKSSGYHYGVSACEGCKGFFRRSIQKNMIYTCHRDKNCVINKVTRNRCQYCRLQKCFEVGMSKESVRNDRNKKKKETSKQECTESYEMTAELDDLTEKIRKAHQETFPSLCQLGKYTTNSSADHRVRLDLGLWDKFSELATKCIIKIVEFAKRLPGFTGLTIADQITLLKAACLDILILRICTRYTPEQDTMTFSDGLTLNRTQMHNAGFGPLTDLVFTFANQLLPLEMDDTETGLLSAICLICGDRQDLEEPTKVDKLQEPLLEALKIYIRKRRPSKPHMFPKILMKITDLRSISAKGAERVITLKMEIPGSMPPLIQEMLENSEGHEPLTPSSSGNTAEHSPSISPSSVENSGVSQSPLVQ
In short: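 HepG2, transient MRTU transfection, NR–Gal4 chimera, 24 h treatment; RT-PCR plus CE fluorescence detection of reporter mRNA; gain of signal vs DMSO.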

Measured: AC50

O=c1c(O)c(-c2ccc(O)cc2)oc2cc(O)cc(O)c12
inactive: [1] | [2] | [4] | [5] | [6] | [7] | [9] | [10]
active: [3] 8.93 µM | [8] 9.39 µM

O=C(O)CCCCCCCCC(=O)O
inactive: [1] | [2] | [3]

CCCCCCCCC=CCCCCCCCC1=NCCN1CCO
inactive: [1] | [3] | [4] | [6] | [7] | [11] | [8] | [12] | [13]
active: [2] 26 µM | [5] 21 µM

CC(Oc1cc(Cl)ccc1Cl)C(=O)O (stereo not given)
inactive: [1] | [2] | [3] | [4] | [5] | [6] | [7] | [8] | [9] | [10]

CCC1(c2ccccc2)C(=O)NCNC1=O
inactive: [1] | [2] | [3] | [4] | [5]

O=CN1CCOCC1
not listed: [11] | [12] | [20]
inactive: all other assays above

Cc1cc(CCC(=O)OCCOCCOCCOC(=O)CCc2cc(C)c(O)c(C(C)(C)C)c2)cc(C(C)(C)C)c1O
active: [3] 23.4 µM | [15] 17.8 µM | [8] 24.2 µM | [9] 23.3 µM
not listed: [7] | [13]
inactive: all other assays above

CCc1cc(Cc2cc(CC)cc(C(C)(C)C)c2O)c(O)c(C(C)(C)C)c1
inactive: [1] | [5] | [7] | [20]
active: [2] 17.4 µM | [3] 7.08 µM | [4] 16.3 µM | [6] 51.9 µM | [11] 8.99 µM | [8] 7.31 µM | [9] 0.028 µM | [12] 9.1 µM

CCCCCCCCCCCCN1CCCCCC1=O
inactive: [1] | [2] | [4] | [5] | [6] | [7] | [8] | [12]
active: [3] 10.9 µM | [9] 1.93 µM

C=CC(=O)OCCC#N
active: [2] 50.9 µM | [3] 25.9 µM | [4] 44.1 µM | [5] 164 µM | [8] 6.89 µM
not listed: [14] | [15] | [16] | [17] | [18] | [19]
inactive: all other assays above
